Assay [1] concerns Plasmodium falciparum Sir2 (PF13_0152, Sir2A). The experiment in a line: Plasmodium falciparum Sir2A binding compounds – biochemical, small-molecule microarray, 635 nm fluorescence, primary screen (AID 1098).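 Further: score merges spot fluorescence intensity with its signal-to-noise ratio.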 The settings on record: fluorescence 635 nm, higher = more signal.
Assay [2] can be described thus: probe aDKK1 binding to arrayed compounds – biochemical, biotinylated probe, 635/667 nm fluorescence, primary screen (AID 1099).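 Further: score merges 667nm spot fluorescence with signal to noise across triplicate slides; reference of the scale not given here.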 As to conditions: small-molecule microarray, higher = more signal.
Assay [3] can be described thus: probe aCHRDL2 binding to arrayed compounds – biochemical, biotinylated probe, 635/667 nm fluorescence, primary screen (AID 1100). As to conditions: small-molecule microarray, higher = more signal.
A short description of assay [4]: change in splice reporter luminescence, either direction, cell-based, HEK293, spliceosome inhibition project, primary screen (AID 1101).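 Further: HEK293 cells carrying a splicing-competent luciferase reporter gene; test concentration not given here.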 The settings on record: HEK293 splicing luciferase reporter, 24 h, higher = more signal, called active from +8 up or from −8 down.
For assay [5], the target named is Fibroblast growth factor 10 (Homo sapiens) (UniProt O15520). Description: compounds binding fibroblast growth factor 10 – biochemical, small-molecule microarray, 635 nm fluorescence, primary screen (AID 1102). The settings on record: FGF10 binding, fluorescence 635 nm, higher = more signal.
Fibroblast growth factor 10 (Homo sapiens), sequence (O15520 whole entry, looked up): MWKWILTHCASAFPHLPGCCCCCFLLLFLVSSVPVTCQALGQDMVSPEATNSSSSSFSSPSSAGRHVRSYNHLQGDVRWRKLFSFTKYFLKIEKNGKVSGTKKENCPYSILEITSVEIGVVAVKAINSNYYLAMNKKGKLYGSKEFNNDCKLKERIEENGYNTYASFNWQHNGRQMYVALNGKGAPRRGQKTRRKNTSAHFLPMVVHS
Assay [6] relates to glycogen synthase kinase-3 (GSK3A per assay name; protocol says GSK3B). Description: compounds binding glycogen synthase kinase-3 – biochemical, small-molecule microarray, 635 nm fluorescence, GSK3A, primary screen (AID 1103). Further: the record names both GSK3A and GSK3B. As to conditions: fluorescence 635 nm, higher = more signal.
For assay [7], the target named is Epidermal growth factor receptor (Homo sapiens) (UniProt P00533). The experiment in a line: compounds binding epidermal growth factor receptor – biochemical, small-molecule microarray, 635 nm fluorescence, primary screen (AID 1104).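 Further: score merges 667 nm emission intensity with spot signal to noise over triplicate slides.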 As to conditions: EGFR binding, higher = more signal.
Epidermal growth factor receptor (Homo sapiens), sequence (P00533 whole entry, looked up): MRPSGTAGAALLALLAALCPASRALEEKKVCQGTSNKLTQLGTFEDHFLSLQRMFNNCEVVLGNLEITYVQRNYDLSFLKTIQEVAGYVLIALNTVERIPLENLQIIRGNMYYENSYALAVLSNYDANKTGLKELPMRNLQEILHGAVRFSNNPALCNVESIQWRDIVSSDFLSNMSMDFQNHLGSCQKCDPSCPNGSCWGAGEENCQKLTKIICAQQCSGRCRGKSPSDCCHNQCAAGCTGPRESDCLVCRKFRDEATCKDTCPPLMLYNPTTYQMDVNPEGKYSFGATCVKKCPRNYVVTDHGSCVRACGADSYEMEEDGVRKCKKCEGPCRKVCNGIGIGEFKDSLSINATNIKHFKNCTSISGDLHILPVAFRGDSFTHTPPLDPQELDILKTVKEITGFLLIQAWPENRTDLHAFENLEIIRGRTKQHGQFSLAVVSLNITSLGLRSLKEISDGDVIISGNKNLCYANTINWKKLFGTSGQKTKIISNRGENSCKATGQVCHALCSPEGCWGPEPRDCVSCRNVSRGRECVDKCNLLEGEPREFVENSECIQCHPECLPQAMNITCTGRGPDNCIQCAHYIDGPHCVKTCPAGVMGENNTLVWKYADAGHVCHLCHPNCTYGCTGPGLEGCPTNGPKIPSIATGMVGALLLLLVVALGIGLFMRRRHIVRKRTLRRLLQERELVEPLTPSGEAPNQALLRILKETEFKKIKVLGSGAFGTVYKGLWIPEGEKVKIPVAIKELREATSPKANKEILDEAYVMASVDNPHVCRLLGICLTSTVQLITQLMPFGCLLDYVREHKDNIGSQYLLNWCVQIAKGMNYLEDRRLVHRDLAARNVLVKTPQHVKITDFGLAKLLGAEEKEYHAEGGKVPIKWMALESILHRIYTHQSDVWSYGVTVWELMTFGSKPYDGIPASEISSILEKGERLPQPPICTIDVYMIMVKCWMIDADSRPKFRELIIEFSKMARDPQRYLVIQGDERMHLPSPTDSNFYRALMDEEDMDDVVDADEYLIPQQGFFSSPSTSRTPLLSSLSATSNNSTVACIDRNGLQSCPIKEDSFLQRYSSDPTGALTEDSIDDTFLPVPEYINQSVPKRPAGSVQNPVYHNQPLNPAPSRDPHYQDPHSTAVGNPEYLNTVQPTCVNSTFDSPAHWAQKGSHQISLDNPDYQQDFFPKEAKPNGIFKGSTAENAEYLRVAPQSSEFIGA
Assay [8] has as its target Follistatin-related protein 3 (Homo sapiens) (UniProt O95633). Description: compounds binding follistatin-related protein 3 – biochemical, small-molecule microarray, 635 nm fluorescence, primary screen (AID 1105).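 Further: score merges emission near 667 nm and signal to noise per printed spot across three slides.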 As to conditions: FSTL3 binding, higher = more signal.
In assay [9] the target is Dickkopf-related protein 1 (Homo sapiens) (UniProt O94907). Description: small molecules binding DKK1 protein – biochemical, small-molecule microarray, 635 nm fluorescence scan, primary screen (AID 1106).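 Further: score merges emission near 667 nm with signal to noise over three replicate slides.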 The settings on record: higher = more signal.
Dickkopf-related protein 1 (Homo sapiens), sequence (O94907 whole entry, looked up): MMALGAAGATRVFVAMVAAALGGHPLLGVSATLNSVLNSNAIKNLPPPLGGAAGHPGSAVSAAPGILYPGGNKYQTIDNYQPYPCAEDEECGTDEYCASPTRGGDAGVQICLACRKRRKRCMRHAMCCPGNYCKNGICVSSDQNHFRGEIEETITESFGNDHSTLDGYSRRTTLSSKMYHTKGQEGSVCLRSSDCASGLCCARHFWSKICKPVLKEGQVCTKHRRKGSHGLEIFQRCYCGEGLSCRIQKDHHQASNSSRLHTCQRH
The subject of assay [10] is Inhibin beta A chain (activin A). Description: small molecules binding activin A – biochemical, small-molecule microarray, 635 nm fluorescence scan, primary screen (AID 1107).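 Further: mouse activin A protein probed at 4.33 µg/mL on printed slides; score merges bound-protein fluorescence near 667 nm with spot signal-to-noise.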 As to conditions: INHBA, higher = more signal.

Values joined by “and” are separate entries in the source; they are usually repeats but may differ in a detail not shown here. Equal values may be shown once. Active and inactive are the calls of the source.

Follistatin-related protein 3 (Homo sapiens), sequence (O95633 whole entry, looked up): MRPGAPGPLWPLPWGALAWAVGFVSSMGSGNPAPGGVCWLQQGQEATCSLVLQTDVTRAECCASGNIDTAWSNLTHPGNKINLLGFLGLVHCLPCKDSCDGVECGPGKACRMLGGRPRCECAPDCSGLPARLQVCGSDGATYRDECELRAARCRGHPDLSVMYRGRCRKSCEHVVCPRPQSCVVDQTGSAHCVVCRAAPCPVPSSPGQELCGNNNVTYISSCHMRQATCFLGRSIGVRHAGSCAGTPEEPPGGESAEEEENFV

Consider `COC(=O)[C@@]1(Cc2ccccc2)[C@H]2c3cc(C(=O)N(C)C)n(C[C@H](O)CO)c3C[C@H]2CN1C(=O)c1ccccc1`, for which the composite z-score in assay [1] was 0.544 and 0.831; in assay [2], 0.781 and 0.66; in [3] it was 0.761 and 1.21; in [5], -0.397 and 0.483; in assay [6], -0.137 and -0.227; in [7] it was -0.647 and 0.374. In addition, the composite z-score in [8] was -0.397 and 0.0048; in assay [9] it was -0.907 and -0.236; in assay [10] it was 0.985 and 1.1. Moreover, the z-score in [4] was -2.37 (inactive) and 1.46 (inactive).

For the molecule `C[C@@H]1CC[C@H]2C(=O)O[C@H](CN=[N+]=[N-])CN2[C@H]1c1ccc(Br)cc1`, the composite z-score in [1] is -0.0157 and 0.121; in [2], 0.117 and -0.31; in assay [3], -0.444 and -0.466; in assay [5], 0.152 and -0.213; in [6], -0.267 and -0.529; in [7], 0.0267 and 0.0063. In addition, the composite z-score is -0.237 and -0.547 in assay [8]; 0.342 and -0.127 in assay [9]; 0.746 and 0.78 in assay [10]. For the same molecule, the z-score in assay [4] is 0.254 (inactive) and -0.0654 (inactive).

Regarding `C[C@@H]1CC[C@@H](C(=O)O)N[C@H]1c1ccc(-c2ccco2)cc1`, the composite z-score in assay [1] was 1.04; in assay [2], -0.187; in assay [3] it was -0.826; in assay [5], 0.614; in [6], 0.722; in [7], 0.946. Moreover, the composite z-score in [8] was 1.44; in [9], 0.951; in [10] it was 0.805. For the same molecule, the z-score in assay [4] is 0.0295 (inactive).

Take `C=C[C@H](C)[C@@H](O)c1ccc(OCCO)cc1`: the composite z-score in [1] was 1.19 and -0.0088; in [2], 0.892 and -0.0695; in [3] it was 0.689 and 0.639; in assay [5], -1.09 and -0.675; in assay [6], -0.914 and -0.622; in [7], -1.51 and -0.966. In addition, the composite z-score in [8] was -1.35 and -0.796; in assay [9], -1.05 and -0.262; in assay [10] it was -1.03 and -0.831. Also, in [4], the z-score is -0.636 (inactive) and -0.215 (inactive).

In the case of `C=CCN(Cc1ccccc1)C(=O)C1N(c2ccc(CCO)cc2)C(=O)C2C(C(=O)O)C3C=CC21O3` (stereo not given), the composite z-score in assay [1] was 0.808 and 1.9; in [2], 0.433 and -0.26; in [3], 1.08 and 1.01; in assay [5], -1.98 and -2.13; in assay [6], -1.13 and -1; in assay [7], -1.69 and -2.44. Besides, the composite z-score in [8] is -3.03 and -1.19; in assay [9], -2.7 and -3.74; in assay [10] it was -3.78 and -3.04. Further, the z-score in assay [4] was -0.426 (inactive) and -0.139 (inactive).

For `CC(=O)OC[C@H]1O[C@H](C#CC(C)(C)C)C=C[C@@H]1OC(C)=O`, the composite z-score in [1] was 0.731; in assay [2] it was 0.202; in [3], -0.508; in assay [5] it was 0.871; in [6], 0.225; in assay [7], 0.274. Moreover, the composite z-score in assay [8] was 1.31; in [9], 0.535; in assay [10], -0.209. The z-score in [4] was 1.16 (inactive).

Regarding `C=CCN(Cc1ccccc1)C(=O)C1N(CCOCCO)C(=O)C2C(C(=O)O)C3C=CC21O3` (stereo not given), the composite z-score is 0.824 and 1.03 in [1]; 0.0606 and -0.027 in [2]; 1 and 1.1 in assay [3]; -1.09 and -0.997 in [5]; -0.419 and -0.793 in [6]; -2.36 and -1.85 in assay [7]. Also, the composite z-score was -2.65 and -2.12 in assay [8]; -2.78 and -2.98 in [9]; -2.4 and -2.13 in assay [10]. In assay [4], the z-score was -1.11 (inactive) and -0.281 (inactive).

As for `COC(=O)C1=C(C)N(Cc2ccccc2)[C@]23O[C@](C(=O)OC)(C(=O)N2[C@@H]1c1ccccc1)[C@H]1C(=O)N(C)C(=O)[C@H]13`, the composite z-score in [1] was 0.626 and 0.336; in assay [2], 0.0479 and 0.177; in assay [3] it was -0.284 and -0.474; in assay [5] it was 0.408 and 0.827; in assay [6] it was 0.933 and 0.452; in [7], 0.473 and 0.427. The composite z-score is 0.645 and 0.82 in [8]; 0.415 and 0.942 in assay [9]; -0.338 and 0.137 in assay [10]. Besides, the z-score in [4] was -1.03 (inactive) and -1.27 (inactive).

Consider `COC(=O)C1=C(C)N(Cc2ccccc2)C2=C3C(=O)CCC[C@@H]3[C@@](O)(C(=O)OC)C(=O)N2[C@@H]1c1ccccc1`, for which the composite z-score is 0.464 and -0.773 in [1]; 0.0021 and -0.0015 in assay [2]; -0.334 and -0.299 in assay [3]; 0.887 and 0.389 in [5]; 0.379 and 0.224 in assay [6]; 0.459 and 0.433 in assay [7]. Moreover, the composite z-score is 0.843 and 0.284 in [8]; 0.641 and 0.516 in assay [9]; 0.177 and 0.506 in assay [10]. The z-score in assay [4] is 0.732 (inactive) and -1.28 (inactive).

Regarding `CO[C@@H]1COC(=O)CC=C[C@H](C)COC(=O)[C@H](C)NC(=O)CC=C[C@H]1C`, the composite z-score in assay [1] is 0.237; in assay [2], -0.525; in assay [3] it was -0.774; in [5], 0.754; in assay [6], 0.736; in assay [7] it was 0.715. Moreover, the composite z-score in assay [8] was found to be 0.829; in assay [9] it was 0.951; in [10] it was 0.249. In [4], the z-score is -0.401 (inactive).

As for `COC(=O)C1=C(C)N(Cc2ccccc2)[C@]23O[C@](C(=O)OC)(C(=O)N2[C@@H]1c1ccccc1)[C@H]1C(=O)N(c2ccccc2)C(=O)[C@H]13`, the composite z-score in assay [1] is 0.224 and 0.295; in [2] it was -0.0965 and 0.134; in [3], -0.362 and -0.418; in [5] it was 0.775 and 1.09; in assay [6], 0.989 and 0.463; in assay [7], 0.367 and 0.392. Also, the composite z-score in assay [8] is 0.514 and 0.835; in assay [9], 0.629 and 0.666; in [10] it was 0.111 and -0.155. The z-score in assay [4] is 0.0537 (inactive) and -0.654 (inactive).

`CCOC(=O)c1ccc(NC(=O)O[C@H]2[C@H](OC(=O)Nc3ccccc3)[C@H](OC(=O)Nc3ccccc3)[C@@H](OC)O[C@@H]2CO)cc1`: the composite z-score in assay [1] is 1.45 and 1.74; in assay [2] it was 0.968 and 0.673; in assay [3], 0.873 and 0.902; in assay [5], 1.27 and 0.968; in [6], 1.31 and 1.33; in [7], 0.591 and 0.218. In addition, the composite z-score in assay [8] was 1.39 and 1.38; in assay [9], 0.531 and 0.259; in [10], 0.888 and 0.327. Besides, the z-score in assay [4] is -0.285 (inactive) and -0.997 (inactive).

With `C=CCN(C(=O)C(c1cccs1)N(C(=O)/C=C\C(=O)O)C(C)(C)CO)C(C)(C)C` (stereo not given), the composite z-score is -0.387 and -0.159 in assay [1]; -0.136 and -0.239 in assay [2]; 0.784 and 0.498 in [3]; -1.22 and -1.16 in assay [5]; -0.489 and -0.532 in assay [6]; -0.928 and -0.661 in assay [7]. The composite z-score was -1.54 and -1.07 in assay [8]; -1.53 and -1.58 in assay [9]; -0.792 and -0.643 in [10]. Also, the z-score in assay [4] was -1.67 (inactive) and -1.52 (inactive).

Consider `CCOC(=O)[C@H](CC(C)C)NC(=O)CCC1CC(OC(=O)NCc2cccc3ccccc23)CC2(CCCC(COC(=O)NCc3ccccc3)O2)O1` (stereo not given in full), for which the composite z-score in assay [1] is 0.929; in [2] it was -0.299; in assay [3] it was -0.103; in assay [5] it was -0.242; in assay [6] it was -0.97; in [7] it was -0.152. Besides, the composite z-score in assay [8] was -0.499; in [9], -0.311; in [10], 0.493. The z-score in assay [4] is -2.18 (inactive).

The record behind these values is PubChem BioAssay.
